MCF10A rerep: induces DNA re-replication in MCF 10a normal breast cells; AID 624296; Potency, µM (titrated, usually from 46.1 µM), inactives show at the top dose activity, positive = re-replication, most hits filed as activators; 2.9% of 350,000 active; MCF 10A DNA re-replication, Hoechst nuclear intensity, 48 h; also: % of control where 0% means no effect; nearly all actives have a fitted effect of over 50% in size
KB-3-1 cytotox: kills parental KB-3-1 adenocarcinoma cells. KB-3-1 viability, CellTiter-Glo ATP luminescence, 72 h. Potency, µM (titrated, usually from 46.1 µM), actives largely listed as cytotoxic. 1.4% of 400,000 active; also: % is scaled to controls: 0 for no effect and ±100 for the full control effect; nearly all actives have a fitted effect of over 60% in size
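KB-3-1 parental drug-naive adenocarcinoma cells in DMEM/10% FBS, incubated 72 h at 37 C with pin-transferred compounds across a concentration series. Viability by CellTiter-Glo luminescence; concentration-response curves fitted after normalization.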
SW480 rereplic: DNA re-replication induction in SW480 cells | SW480 DNA re-replication, Hoechst DNA content imaging, 48 h | Potency, µM (highest dose often 46.1 µM), for the others: at the top dose re-replication activation, most hits filed as activators | 1.8% of 340,000 active; also: % of control where 0% means no effect; nearly all actives have a fitted effect of over 55% in size
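250 cells/well; 23 nL cpd via pin tool; 48 hr, 37 C, 5% CO2; Hoechst 40 min; imager read of total nuclear intensity, ex 405/em 500-530 nm.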
HT1080 IDH1KD tx: toxicity to HT-1080 IDH1 knockdown cells (counter line); HT-1080 IDH1 knockdown viability, ATP luminescence, 48 h; Potency, µM (doses to about 46.1 µM), without a hit: at the top dose activity, negative = toxicity, most hits filed as cytotoxic; 2% of 360,000 active;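 also: 0% = DMSO wells and -100% = cell-free medium wells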
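Viability of IDH1-knockdown HT-1080 fibrosarcoma cells was assessed by CellTiter-Glo after 48 h at 37 °C with titrated compound; concentration-effect curves were classified by fit quality and response size.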
KB-V1 MDR tox: kills drug-selected multidrug resistant KB-V1 cells; Potency, µM (doses to about 46.1 µM), usual class: cytotoxic; KB-V1 MDR cells viability, CellTiter-Glo, 72 h; 3.4% of 400,000 active; AID 1347076; also: % is scaled to controls: 0 for no effect and ±100 for the full control effect; nearly all actives have a fitted effect of over 60% in size
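KB-V1, DMEM (no phenol red) + 10% FBS; cpd pin-transferred, titration series; 72 h, 37 degrees C; CellTiter-Glo, luminescence. Data normalized, curve-fit.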
HT1080-NT tox: kills 2HG-producing HT-1080-NT fibrosarcoma cells; 1.6% of 360,000 active; Potency, µM (doses to about 46.1 µM), for inactives: at the top dose activity, negative = less viability, usual class: cytotoxic; HT-1080-NT fibrosarcoma viability, CellTiter-Glo ATP luminescence, 48 h;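 also: NT is the 2HG producing partner of a matched IDH1 knockdown line; 0% = DMSO-treated cells and -100% = media-only wells without cells; nearly all actives have a fitted effect of over 55% in size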
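A 48-hour cytotoxicity screen used HT-1080-NT cells plated 2 hours before compound delivery. ATP-based CellTiter-Glo luminescence measured viability, normalized to DMSO and no-cell controls.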
Active calls of the source: *; i = inactive; u = inconclusive; x = no result given; [ ] = dose if it differs, or a comment. Shown are actives, neighbours in structure and some others; about 8% of the full set was active somewhere. Calls follow the shape of the dose curve; as a rule, active = well fitted curve in the direction sought with a large enough effect; inconclusive = small, poorly fitted or top-dose-only effect, or another doubt; inactive = no such curve, though single readings can be large; an effect the other way counts as inactive or inconclusive. Potency is read from the fitted curve at half-maximal effect.

SMILES	MCF10A rerep	KB-3-1 cytotox	SW480 rereplic	HT1080 IDH1KD tx	KB-V1 MDR tox	HT1080-NT tox
O=C(COc1ccccc1Cl)NCc1ccco1	2%	i	-3%	5%	i	8%
OC(COc1ccc(OCc2ccccc2)cc1)CN1CCCCC1 (stereo unspecified)	3%	i	2%	2%	i	-5%
COc1ccc(OC)c(CN2CCSCC2)c1	4%	i	0%	15%	i	14%
CCCCCOc1ccc(Br)cc1/C(C)=N/NC1=NCCN1	3.3µM*	u	3.3µM*	5.2µM*	u	6.5µM*
COc1ccc(CCNc2nc(C)nc3c2oc2ccccc23)cc1OC	u	u	7%	-19%	16µM*	-10%
O=C(CSc1nnc(-c2ccc(C(F)(F)F)cn2)o1)Nc1ccccc1Cl	13%	i	0%	-1%	i	3%
COc1cc(C=c2c3ccccc3n3c2cc(-c2ccccc2)[n+]3C)cc(OC)c1OC	u	u	u	u	u	-15%
Cc1ccc(-c2cc(-c3ccccc3)c3c(N)c(S(C)(=O)=O)sc3n2)cc1	u	u	12µM*	-13%	u	u
COc1ccc(-c2nc(-c3cccnc3)no2)cc1OC	1%	i	-9%	2%	i	12%
CCC(=O)Nc1c(C#N)c2nc3ccccc3nc2n1-c1ccccc1C	5%	i	-1%	4%	i	8%
Cc1ccc(C)c(NC(=O)c2cc(-c3cc(C)ccc3O)n[nH]2)c1	-3%	i	4%	u	i	33µM*
O=C(CCc1ccc(S(=O)(=O)N2CCOCC2)cc1)Nc1nc(COc2ccccc2)cs1	u	5.2µM*	1%	u	2.9µM*	u
Cc1cccc(CN2CCC(C(=O)Nc3cccc(-c4cccc(F)c4)c3)CC2)n1	u	i	u	u	i	u
CC(=O)c1ccc(NC(=O)NC2CCCc3ccccc32)cc1 (stereo unspecified)	9%	i	u	-29%	i	-11%
O=C(/C=C/c1ccc(Cl)c([N+](=O)[O-])c1)Nc1cccc(NC(=O)c2ccco2)c1	u	i	u	u	i	u
COc1ccc(NC(=O)c2c(C)oc3ccc(O)c(CN4CCC(C)CC4)c23)cc1	x	i	x	x	i	x
Cc1c(CC(=O)NCc2ccccc2)c(=O)oc2c(C)c(O)ccc12	x	13µM*	x	x	u	x
O=C(N/N=C/c1ccc([N+](=O)[O-])o1)C1CCCC1	10%	u	26%	u	i	-23%
Cc1ccc2nc(C3CCCCC3)[nH]c2c1	10%	i	5%	-1%	i	-3%
CCSc1nc2c(c(=O)n(C)c(=O)n2C)n1Cc1ccc(Cl)cc1	5%	i	-10%	0%	13µM*	-2%
Cc1cc(C)cc(OCc2ccc(C(=O)N3N=C(C(F)F)CC3(O)C(F)F)o2)c1 (stereo unspecified)	23µM*	i	6%	-10%	u	-9%
CC1CCN(S(=O)(=O)c2ccc(NC(=O)c3ccncc3)cc2)CC1	u	16µM*	-7%	u	u	-22%
O=C(CSc1nc2ccccc2n1S(=O)(=O)c1cccc([N+](=O)[O-])c1)NCCc1ccccc1	15%	u	-2%	-9%	3.7µM*	-4%
O=C(NC(=S)Nc1ccc(S(=O)(=O)N2CCCC2)cc1)C1CCC1	-4%	i	-3%	12%	i	3%
Cc1cc(C)c2nc(-c3ccccn3)cc(C(=O)n3cccn3)c2c1	25%	i	-8%	13%	i	18%
SMILES	MCF10A rerep	KB-3-1 cytotox	SW480 rereplic	HT1080 IDH1KD tx	KB-V1 MDR tox	HT1080-NT tox
COc1cc(-c2nc3ccc4ccccc4c3c3c2CCC3)cc(OC)c1O	15µM*	u	u	u	u	u
COc1ccccc1NC(=O)c1ccc(-c2ccc(Br)cc2)o1	u	5.8µM*	u	18µM*	3.3µM*	u
O=C(c1ccc2c(=O)n3c(nc2c1)CCCCC3)N1CCN(C(c2ccccc2)c2ccccc2)CC1	u	u	u	10µM*	u	18µM*
N#Cc1cc2sc3nnc(-c4ccncc4)n3c2cc1C#N	29%	6.5µM*	-33%[9.22 µM]	u	2.1µM*	u
CNc1nc2c(-c3ccc(Cl)cc3)nnn2c2ccccc12	u	i	6%	-1%	i	3%
COC(=O)c1ccc(Sc2nnnn2-c2ccccc2)c([N+](=O)[O-])c1	u	u	10µM*	u	u	u
Cc1cc(C)n(-c2nnc3n2N=C(c2ccccc2)CS3)n1	1%	i	0%	5%	i	2%
Fc1ccc(NC(=S)NC2CCN(Cc3ccccc3)CC2)cc1	17%	i	-2%	-1%	i	-3%
CC(=O)Oc1ccc(-c2csnn2)cc1	9%	i	0%	6%	i	9%
Cc1cccc(S(=O)(=O)NC(=O)C2(C)CCN2C(=O)C/C=C/c2ccccc2)c1 (stereo unspecified)	x	i	x	2%	i	11%
CCN1/C(=C\C(C)=O)Sc2ccc(OC)cc21	27%	i	-15%	-2%	i	0%
Cc1ccc(S(=O)(=O)N2CCC(C(=O)Nc3ccccc3N3CCCC3)CC2)cc1	-2%	i	7%	-5%	5.8µM*	-12%
Cc1csc(SCC(=O)Nc2sccc2C(N)=O)n1	7%	i	-3%	-1%	i	-5%
COc1cc2nc(C3CCC3)n(NC(=O)COc3ccccc3)c(=O)c2cc1OC	u	i	14%	1%	u	7.1µM*
CCOC(=O)/C(=C\c1cccc(O)c1)c1nc2sc(C)c(C)c2c(=O)[nH]1	2.3µM*	u	u	u	u	u
COc1cc(OC)cc(C(=O)NCC(=O)OCC(=O)Nc2ccc3c(c2)OCO3)c1	0%	i	u	0%	i	-1%
O=C(COC(=O)COc1ccccc1)NCCc1ccccc1	-3%	i	-255%	13%	i	3%
